A number with no mark means an inactive call. Active and inactive are the calls of the source.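 Rule for the calls, unless noted: active = mean inhibition above 46.68%, the untreated control wells mean plus 3 SD; inactive = the rest.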
Target: Nuclear receptor coactivator 1 (Homo sapiens) (UniProt Q15788)
Sequence (Q15788 whole entry, looked up): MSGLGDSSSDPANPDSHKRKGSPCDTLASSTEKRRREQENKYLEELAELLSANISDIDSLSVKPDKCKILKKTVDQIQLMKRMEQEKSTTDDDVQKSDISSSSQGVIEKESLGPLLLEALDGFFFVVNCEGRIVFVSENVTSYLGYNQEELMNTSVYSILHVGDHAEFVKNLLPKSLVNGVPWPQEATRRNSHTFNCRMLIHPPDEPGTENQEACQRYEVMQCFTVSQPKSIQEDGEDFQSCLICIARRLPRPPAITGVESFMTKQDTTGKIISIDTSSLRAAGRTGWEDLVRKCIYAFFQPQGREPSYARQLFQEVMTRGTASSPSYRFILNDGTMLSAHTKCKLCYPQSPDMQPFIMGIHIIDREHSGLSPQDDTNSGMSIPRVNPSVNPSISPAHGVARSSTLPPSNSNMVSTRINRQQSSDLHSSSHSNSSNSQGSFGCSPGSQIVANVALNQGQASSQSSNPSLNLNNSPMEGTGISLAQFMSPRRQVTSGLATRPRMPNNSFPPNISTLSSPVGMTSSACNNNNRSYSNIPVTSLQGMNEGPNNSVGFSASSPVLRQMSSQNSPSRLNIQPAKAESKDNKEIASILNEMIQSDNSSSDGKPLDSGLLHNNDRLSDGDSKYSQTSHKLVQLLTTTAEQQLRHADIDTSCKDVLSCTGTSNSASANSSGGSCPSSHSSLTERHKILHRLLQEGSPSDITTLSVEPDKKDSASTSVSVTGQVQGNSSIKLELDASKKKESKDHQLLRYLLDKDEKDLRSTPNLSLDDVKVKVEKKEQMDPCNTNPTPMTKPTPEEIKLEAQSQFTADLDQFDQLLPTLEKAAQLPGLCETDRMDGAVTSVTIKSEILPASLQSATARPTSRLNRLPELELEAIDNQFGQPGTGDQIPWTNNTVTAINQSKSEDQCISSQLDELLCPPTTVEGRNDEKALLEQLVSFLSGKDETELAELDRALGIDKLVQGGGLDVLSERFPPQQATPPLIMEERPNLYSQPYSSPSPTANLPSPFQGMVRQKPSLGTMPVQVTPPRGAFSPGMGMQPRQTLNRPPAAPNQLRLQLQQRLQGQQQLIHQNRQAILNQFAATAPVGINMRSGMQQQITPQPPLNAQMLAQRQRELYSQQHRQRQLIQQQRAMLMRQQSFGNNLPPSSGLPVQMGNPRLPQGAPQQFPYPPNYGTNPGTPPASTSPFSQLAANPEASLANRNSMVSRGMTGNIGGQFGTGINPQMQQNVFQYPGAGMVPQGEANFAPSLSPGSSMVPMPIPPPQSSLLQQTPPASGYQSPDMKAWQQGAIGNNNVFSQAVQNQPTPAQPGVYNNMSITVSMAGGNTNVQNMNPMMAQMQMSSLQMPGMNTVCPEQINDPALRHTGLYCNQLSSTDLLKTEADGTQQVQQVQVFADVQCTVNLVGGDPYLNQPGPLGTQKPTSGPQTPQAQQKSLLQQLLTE
Assay: SRC1 coactivator transcriptional activity inhibitors, confirmation, cell-based, luminescence, quadruplicate (AID 588820);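 note: 0% = DMSO wells and 100% = gossypol 36 µM treated wells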
Conditions: HEK293 GAL4-SRC1 luciferase reporter, at 3.6 µM, active compounds read high
With C[C@H]1Cn2cnc(C(=O)Nc3cccc(Cl)c3)c2C(=O)N1 the inhibition was 61.2% (active).
For O=C(c1ccccc1)C1CCN(C(=O)c2ccc(Cl)cc2)CC1, the inhibition was 7.58%.
With Cc1cc(-c2ccc(F)cc2)n2ncc(-c3ccccc3)c2n1 the inhibition was -87.3%.
O=S(=O)(Nc1ccc2c(c1)OCCO2)c1cccs1 showed an inhibition of 1.12%.
In the case of FC(F)(F)c1cccc(Oc2ccc3c(C(F)(F)F)cc(C(F)(F)F)nc3n2)c1, the inhibition is reported as -2.81%.
Work on CO/N=C/C(c1ccc(Cl)nc1)S(=O)(=O)c1ccccc1 (stereo not given) yielded an inhibition of -12.5%.
CC(C)(CNC(=O)c1ccc(-c2cccc(C(F)(F)F)c2)o1)N1CCOCC1 gave an inhibition of -2.1%.
In the case of Cc1cc(=O)oc2cc(OCc3ccc(C(=O)N4CCN(c5ccc([N+](=O)[O-])cc5)CC4)cc3)ccc12, the inhibition is reported as 10.5%.
For Cn1c(N)c(C(=O)CSc2nn(-c3ccccc3)c(=S)s2)c(=O)n(C)c1=O, the inhibition was 8.31%.
With COc1ccc(NC(=O)CN(C)C(=O)c2ccc(N3CCCCC3)c([N+](=O)[O-])c2)cc1 the inhibition was -5.37%.
With COc1cc(C(=O)NCCOc2cc(C)ccc2C(C)C)cc(OC)c1OC the inhibition was -14.4%.
Work on COc1ccc(N(Cc2cc3cc(OC)ccc3[nH]c2=O)S(=O)(=O)c2ccc(NC(C)=O)cc2)cc1 yielded an inhibition of -21.4%.
O=C1NCCc2c1[nH]c1ccc([N+](=O)[O-])cc21 showed an inhibition of 23.1%.
COc1cc(OC)c(NS(=O)(=O)c2ccc(Cl)c(C(=O)OC(C)C(=O)N3CCCC3)c2)cc1Cl (stereo not given) showed an inhibition of -10.2%.
Work on O=C(NC1CCCC1)C(c1ccccc1)N(Cc1ccco1)C(=O)Cc1cccs1 (stereo not given) yielded an inhibition of 17.7%.
With COc1ccc(N2CCN(C(=O)c3ccc(CS(=O)c4cccc(C)c4)o3)CC2)cc1 (stereo not given) the inhibition was -16.2%.
With CCN(CC)CCNC(=O)c1ccc(NC(=O)C2CCN(c3ncnc4sc(C)c(C)c34)CC2)cc1 the inhibition was 24.3%.
O=C(CSC1=NS(=O)(=O)c2cc(Cl)ccc2N1)Nc1ccccc1C(F)(F)F showed an inhibition of -22.4%.
CCSc1nnc(NC(=O)C(C)(C(F)(F)F)C(F)(F)F)s1 gave an inhibition of -15.3%.
For COC(=O)c1cccc(NC(=O)CN2C(=O)c3ccccc3C2=O)c1, the inhibition was -23.7%.
COCCn1c(SCC(=O)Nc2cccc(NC(C)=O)c2)nc2c([nH]c3ccccc32)c1=O showed an inhibition of -31.7%.
For COc1ccc(-c2cc(C(=O)N(C)CC(=O)Nc3cccc(F)c3)c3ccccc3n2)cc1OC, the inhibition was -19.1%.
c1ccc(Cc2nnc3sc(-c4ccncc4)nn23)cc1 gave an inhibition of 5.92%.
In the case of Cc1ccc(C(=O)NC2CCCc3c2cnn3-c2ccc(F)cc2F)cn1 (stereo not given), the inhibition is reported as -17.5%.
In the case of O=C(Nc1cccc(Br)c1)c1cc(S(=O)(=O)N2CCOCC2)cs1, the inhibition is reported as -2.57%.
Work on CC(C)(C)OC(=O)N(CCc1ccccc1)Cc1ccc(OCc2cccc(NC(=O)C3CCCC3)c2)cc1 yielded an inhibition of -0.88%.
Cc1cc(OC(C)C(=O)Nc2ccncc2)ccc1Cl (stereo not given) showed an inhibition of -0.51%.
Work on O=C(CCCn1c(=S)[nH]c2ccsc2c1=O)Nc1ccc2c(c1)OCCO2 yielded an inhibition of -1.89%.
With O=c1[nH]cnc2sc3c(c12)CCCC3 the inhibition was 10.8%.
O=C(CCC(=O)Nc1ccc(Br)cc1)N/N=C/c1ccccc1O showed an inhibition of 29.2%.
Compound CCOC(=O)C1=C[C@@H](CC)N(S(=O)(=O)c2ccc([N+](=O)[O-])cc2)[C@H]1c1ccccc1 has an inhibition of -2.32%.
COc1ccccc1CNC(=O)C(=O)NCCC1CCCCN1S(=O)(=O)c1ccc(C)cc1 (stereo not given) showed an inhibition of 26.4%.
Compound COc1cc2c(cc1OC)C(NC(=O)C(F)(F)F)CNC2=O (stereo not given) has an inhibition of 45.5%.
COc1cc(/C=C/C(=O)Nc2ccc3nc4n(c(=O)c3c2)CCCC4)cc(OC)c1OC showed an inhibition of -22.6%.
Cc1cc(C)c2nc(NNC(=O)c3ccc(S(=O)(=O)N4CCc5ccccc5C4)cc3)sc2c1 showed an inhibition of 32.2%.
With Cc1ccccc1C(=O)/C(C#N)=N/Nc1c(C)n(C)n(-c2ccccc2)c1=O the inhibition was 34.3%.
Work on COc1ccccc1NC(=O)NC1(C(=O)N2CCCCC2)CCCCC1 yielded an inhibition of 4.76%.
For CSc1ccc(CN2CCN(C(=O)CC(C)C)CC2)cc1, the inhibition was -3.21%.
Work on Cc1ccc(O)c(C(=O)c2cnn(C(=O)COc3ccc(Cl)cc3)c2)c1 yielded an inhibition of 23.6%.
Compound COc1cccc(OCCn2cc(C(C)=O)c3ccccc32)c1 has an inhibition of 10.7%.

System: not listed separately
Assay: VP16 transactivation inhibitors, counter-screen for SRC1 inhibitor project, cell-based, luminescence, high throughput (AID 588824; in the data active = inhibition above about 25%)
Conditions: cell-based VP16 transactivation luciferase luminescence; at 3.6 µM; active compounds read high
For C[C@H]1Cn2cnc(C(=O)Nc3cccc(Cl)c3)c2C(=O)N1, the inhibition was 34% (active).
O=C(c1ccccc1)C1CCN(C(=O)c2ccc(Cl)cc2)CC1 gave an inhibition of 5.47%.
Cc1cc(-c2ccc(F)cc2)n2ncc(-c3ccccc3)c2n1 showed an inhibition of -34.6%.
Compound O=S(=O)(Nc1ccc2c(c1)OCCO2)c1cccs1 has an inhibition of -9.45%.
FC(F)(F)c1cccc(Oc2ccc3c(C(F)(F)F)cc(C(F)(F)F)nc3n2)c1 gave an inhibition of -6.43%.
Compound CO/N=C/C(c1ccc(Cl)nc1)S(=O)(=O)c1ccccc1 (stereo not given) has an inhibition of -1.73%.
Compound CC(C)(CNC(=O)c1ccc(-c2cccc(C(F)(F)F)c2)o1)N1CCOCC1 has an inhibition of -0.96%.
Work on Cc1cc(=O)oc2cc(OCc3ccc(C(=O)N4CCN(c5ccc([N+](=O)[O-])cc5)CC4)cc3)ccc12 yielded an inhibition of -3.02%.
In the case of Cn1c(N)c(C(=O)CSc2nn(-c3ccccc3)c(=S)s2)c(=O)n(C)c1=O, the inhibition is reported as 17.7%.
Work on COc1ccc(NC(=O)CN(C)C(=O)c2ccc(N3CCCCC3)c([N+](=O)[O-])c2)cc1 yielded an inhibition of -5.37%.
Compound COc1cc(C(=O)NCCOc2cc(C)ccc2C(C)C)cc(OC)c1OC has an inhibition of 23.8%.
With COc1ccc(N(Cc2cc3cc(OC)ccc3[nH]c2=O)S(=O)(=O)c2ccc(NC(C)=O)cc2)cc1 the inhibition was -1.84%.
Work on O=C1NCCc2c1[nH]c1ccc([N+](=O)[O-])cc21 yielded an inhibition of 18.1%.
COc1cc(OC)c(NS(=O)(=O)c2ccc(Cl)c(C(=O)OC(C)C(=O)N3CCCC3)c2)cc1Cl (stereo not given) showed an inhibition of 10.7%.
With O=C(NC1CCCC1)C(c1ccccc1)N(Cc1ccco1)C(=O)Cc1cccs1 (stereo not given) the inhibition was 31.5% (active).
In the case of COc1ccc(N2CCN(C(=O)c3ccc(CS(=O)c4cccc(C)c4)o3)CC2)cc1 (stereo not given), the inhibition is reported as -2.71%.
Work on CCN(CC)CCNC(=O)c1ccc(NC(=O)C2CCN(c3ncnc4sc(C)c(C)c34)CC2)cc1 yielded an inhibition of 17.3%.
In the case of O=C(CSC1=NS(=O)(=O)c2cc(Cl)ccc2N1)Nc1ccccc1C(F)(F)F, the inhibition is reported as -12.3%.
Compound CCSc1nnc(NC(=O)C(C)(C(F)(F)F)C(F)(F)F)s1 has an inhibition of 4.32%.
Compound COC(=O)c1cccc(NC(=O)CN2C(=O)c3ccccc3C2=O)c1 has an inhibition of -3.69%.
For COCCn1c(SCC(=O)Nc2cccc(NC(C)=O)c2)nc2c([nH]c3ccccc32)c1=O, the inhibition was -16.2%.
Compound COc1ccc(-c2cc(C(=O)N(C)CC(=O)Nc3cccc(F)c3)c3ccccc3n2)cc1OC has an inhibition of -8.17%.
c1ccc(Cc2nnc3sc(-c4ccncc4)nn23)cc1 gave an inhibition of -1.52%.
In the case of Cc1ccc(C(=O)NC2CCCc3c2cnn3-c2ccc(F)cc2F)cn1 (stereo not given), the inhibition is reported as 27.2% (active).
Compound O=C(Nc1cccc(Br)c1)c1cc(S(=O)(=O)N2CCOCC2)cs1 has an inhibition of -2.73%.
Compound CC(C)(C)OC(=O)N(CCc1ccccc1)Cc1ccc(OCc2cccc(NC(=O)C3CCCC3)c2)cc1 has an inhibition of -7.49%.
Cc1cc(OC(C)C(=O)Nc2ccncc2)ccc1Cl (stereo not given) showed an inhibition of 7.56%.
For O=C(CCCn1c(=S)[nH]c2ccsc2c1=O)Nc1ccc2c(c1)OCCO2, the inhibition was -10.8%.
O=c1[nH]cnc2sc3c(c12)CCCC3 showed an inhibition of 11.2%.
Compound O=C(CCC(=O)Nc1ccc(Br)cc1)N/N=C/c1ccccc1O has an inhibition of 22.2%.
Compound CCOC(=O)C1=C[C@@H](CC)N(S(=O)(=O)c2ccc([N+](=O)[O-])cc2)[C@H]1c1ccccc1 has an inhibition of -3.27%.
COc1ccccc1CNC(=O)C(=O)NCCC1CCCCN1S(=O)(=O)c1ccc(C)cc1 (stereo not given) gave an inhibition of 7.29%.
In the case of COc1cc2c(cc1OC)C(NC(=O)C(F)(F)F)CNC2=O (stereo not given), the inhibition is reported as 22.3%.
For COc1cc(/C=C/C(=O)Nc2ccc3nc4n(c(=O)c3c2)CCCC4)cc(OC)c1OC, the inhibition was -26.8%.
For Cc1cc(C)c2nc(NNC(=O)c3ccc(S(=O)(=O)N4CCc5ccccc5C4)cc3)sc2c1, the inhibition was 30% (active).
Cc1ccccc1C(=O)/C(C#N)=N/Nc1c(C)n(C)n(-c2ccccc2)c1=O gave an inhibition of 21.1%.
For COc1ccccc1NC(=O)NC1(C(=O)N2CCCCC2)CCCCC1, the inhibition was 10.3%.
Compound CSc1ccc(CN2CCN(C(=O)CC(C)C)CC2)cc1 has an inhibition of -2.54%.
Cc1ccc(O)c(C(=O)c2cnn(C(=O)COc3ccc(Cl)cc3)c2)c1 gave an inhibition of 4.05%.
For COc1cccc(OCCn2cc(C(C)=O)c3ccccc32)c1, the inhibition was 30.8% (active).
